The list is not random: actives were taken first. Their share in the collection is about 0.82%.
Cardiac RTF inh = cardiac RTF calcium desensitization | P19429+P45379 | IANBD-labeled cardiac RTF, Ca2+ fluorescence | inhibition, % at 7.15 µM | hit rate 0.12% among 340,000 | AID 493244;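 active means inhibition above the mean inhibition of all tested compounds plus 3 SD, cut at about 17% in these data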;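 further: assay run at fixed EC70 calcium of 1.6 mM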
LANA DNA inh = blocks KSHV LANA C-terminal domain binding to DNA; MBP-C-LANA/FAM-LBS DNA binding, fluorescence polarization; inhibition, % at 9 µM; hit rate 0.078% among 340,000;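 active means highest replicate inhibition at or above 60% at 9 µM, even if other replicates fall short; inactive means all replicates below 60% inhibition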
Keap1 Nrf2 FP = inhibitors of human Keap1-Nrf2 protein-protein interaction; inhibition, % at 9.4 µM; hit rate 0.15% among 340,000; Keap1 Kelch-Nrf2 peptide fluorescence polarization, 1536-well; in the data active means inhibition above about 12%; inconclusive means no clear call, values can overlap the other calls; inactive means below about 7.3%;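 further: human Keap1 Kelch domain with fluorescein labeled Nrf2 9mer peptide probe; higher means more block of Keap1 binding to Nrf2 peptide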
cardiac RTF act = increases calcium sensitivity of human cardiac regulated thin filaments. activation, % at 7.2 µM. P19429+P45379. IANBD-labeled TnC RTF fluorescence at EC20 calcium; 0% EC20 calcium, 100% full calcium. AID 493008. hit rate 0.24% among 340,000;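 active means activation above the mean over all tested compounds plus 3 SD, cut at about 30% in these data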;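 further: rise in fluorescence read as greater calcium sensitivity of cardiac thin filaments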
eLon inh = inhibits E. coli Lon protease; P0A9M0; purified E. coli Lon protease, fluorescence polarization; inhibition, % at 7.94 µM; hit rate 0.42% among 360,000; AID 602123; in the data active means inhibition above about 13%, passing the limit was not always enough
Target sequence (P0A9M0 whole entry, looked up): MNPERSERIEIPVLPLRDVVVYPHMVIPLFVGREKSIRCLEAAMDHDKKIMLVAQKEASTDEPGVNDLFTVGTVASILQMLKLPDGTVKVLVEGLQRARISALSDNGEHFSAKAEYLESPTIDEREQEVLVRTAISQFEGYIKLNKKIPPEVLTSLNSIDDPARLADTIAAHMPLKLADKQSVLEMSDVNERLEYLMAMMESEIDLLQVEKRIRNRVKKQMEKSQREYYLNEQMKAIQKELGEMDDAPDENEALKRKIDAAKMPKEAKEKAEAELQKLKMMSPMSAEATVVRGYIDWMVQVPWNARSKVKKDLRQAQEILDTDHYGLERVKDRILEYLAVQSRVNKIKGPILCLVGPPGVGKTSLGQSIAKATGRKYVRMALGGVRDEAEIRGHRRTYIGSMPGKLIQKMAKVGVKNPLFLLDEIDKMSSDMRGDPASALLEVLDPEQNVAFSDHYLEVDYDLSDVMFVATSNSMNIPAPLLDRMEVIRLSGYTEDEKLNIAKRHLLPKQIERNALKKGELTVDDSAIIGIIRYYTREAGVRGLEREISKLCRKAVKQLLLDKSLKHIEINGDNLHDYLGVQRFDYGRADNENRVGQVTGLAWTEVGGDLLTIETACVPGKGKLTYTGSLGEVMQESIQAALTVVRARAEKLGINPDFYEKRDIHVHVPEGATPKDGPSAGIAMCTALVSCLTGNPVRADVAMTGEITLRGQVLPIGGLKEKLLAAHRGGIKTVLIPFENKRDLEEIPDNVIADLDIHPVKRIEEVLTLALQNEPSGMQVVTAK
E coli Lon conf = confirmation of E. coli Lon protease inhibitors; shares compounds with eLon inh; purified E. coli Lon, fluorescence polarization; inhibition, % at 7.94 µM; hit rate 31% among 1,400; in the data active means inhibition above about 16%
Hits are given with their value.

For CCn1cnc2cc(NCc3ccc(C)cc3)ccc21 the results were Cardiac RTF inh inactive, LANA DNA inh inactive, Keap1 Nrf2 FP inactive, cardiac RTF act inactive, eLon inh 117 and E coli Lon conf inactive.
COc1cc(CCC(=O)OCC(=O)Nc2c(Cl)cccc2Cl)cc(OC)c1OC was read as Cardiac RTF inh inactive, LANA DNA inh inactive, Keap1 Nrf2 FP inactive, cardiac RTF act inactive and eLon inh inactive.
`CC(C)C1NC2(C(=O)c3ccccc3C2=O)C2C(=O)N(c3ccc(F)cc3)C(=O)C12` (stereo unspecified) gave Cardiac RTF inh inactive, LANA DNA inh inactive, Keap1 Nrf2 FP inactive, cardiac RTF act inactive, eLon inh 50 and E coli Lon conf inactive.
Cc1cccc(C)c1NC(=O)C1CCN(S(C)(=O)=O)CC1 was read as Cardiac RTF inh inactive, LANA DNA inh inactive, Keap1 Nrf2 FP inactive, cardiac RTF act inactive, eLon inh 40 and E coli Lon conf inactive.
For O=C(c1cccs1)N(CC1CCCO1)c1nc(-c2ccccc2)cs1 (stereo unspecified) the results were Cardiac RTF inh inactive, LANA DNA inh inactive, Keap1 Nrf2 FP inactive, cardiac RTF act inactive, eLon inh 17 and E coli Lon conf 17.
Screening CCOc1ccc(OCCC(=O)OCC(=O)N2CCN(S(=O)(=O)c3ccc(C)cc3C)CC2)cc1 returned Cardiac RTF inh inactive, LANA DNA inh inactive, Keap1 Nrf2 FP inactive, cardiac RTF act inactive, eLon inh 20.3 and E coli Lon conf inactive.
For CCN(CC)C(=S)Nc1ccc(Cl)c(Cl)c1 the results were Cardiac RTF inh inactive, LANA DNA inh inactive, Keap1 Nrf2 FP inactive, cardiac RTF act inactive, eLon inh 17 and E coli Lon conf 32.
`CCN1CC=C2C(C#N)=C(N)C(C#N)(C#N)C(c3cc(Cl)ccc3Cl)C2C1` (stereo unspecified) gave Cardiac RTF inh inactive, LANA DNA inh inactive, Keap1 Nrf2 FP inconclusive, cardiac RTF act 39, eLon inh 28 and E coli Lon conf inactive.
Screening Cc1cc(F)cc(-c2cc(C(=O)NCc3ccccn3)[nH]n2)c1 returned eLon inh inactive.
CC1=C(C(=O)N(C(C)C)C(C)C)CC(CC(=O)NCC2CCCCC2)C(=O)N1Cc1ccc(C(C)(C)C)cc1 (stereo unspecified) was read as eLon inh inactive.
CCCCN(C)c1c(C)nc2ccc(C(=O)NCCOc3ccc(OC)cc3)cn12 was read as eLon inh inactive.
Screening COc1ccc(OC)c(N(CCN2C(=O)c3ccccc3C2=O)C(=O)CCl)c1 returned eLon inh inactive.
`C=C1CC(Cn2cc(Br)c(=O)[nH]c2=O)(c2ccc(-c3ccccc3)cc2)OC1=O` (stereo unspecified) gave Cardiac RTF inh inactive, LANA DNA inh inactive, Keap1 Nrf2 FP inactive, cardiac RTF act inactive and eLon inh inactive.
`CCc1ccc(/C=C/c2c[nH]c3ccccc23)[n+](CC)c1` gave Cardiac RTF inh inactive, LANA DNA inh inactive, Keap1 Nrf2 FP inactive, cardiac RTF act inactive and eLon inh inactive.
CCCCN1C(=O)c2cccc3cc(O)cc(c23)C1=O was read as Cardiac RTF inh inactive, LANA DNA inh inactive, Keap1 Nrf2 FP inactive, cardiac RTF act inactive, eLon inh 32.5 and E coli Lon conf inactive.
Screening COc1cc(Nc2ccn3nc(-c4ccccc4Cl)cc3n2)cc(OC)c1OC returned eLon inh inactive.
`Cc1nnc(N2C(=O)c3cccc4c([N+](=O)[O-])ccc(c34)C2=O)s1` gave Cardiac RTF inh inactive, LANA DNA inh inactive, Keap1 Nrf2 FP inactive, cardiac RTF act inactive, eLon inh 15.1 and E coli Lon conf inactive.
`O=C(COc1ccccc1)NC(=S)Nc1cccc2c(O)cccc12` gave eLon inh inactive.
Screening COC(=O)C1CCN(C2CN(Cc3ccc([N+](=O)[O-])cc3)S(=O)(=O)C2)CC1 (stereo unspecified) returned eLon inh inactive.
For CCCCC(=O)NC(=S)NNS(=O)(=O)c1ccccc1 the results were Cardiac RTF inh inactive, LANA DNA inh inactive, Keap1 Nrf2 FP inactive, cardiac RTF act inactive, eLon inh 20.1 and E coli Lon conf inactive.
CCOC(=O)C(C)Sc1nnc(Cc2cc(=O)[nH]c(=O)[nH]2)n1-c1ccc(Cl)cc1 (stereo unspecified) was read as Cardiac RTF inh inactive, LANA DNA inh inactive, Keap1 Nrf2 FP inactive, cardiac RTF act inactive, eLon inh 24 and E coli Lon conf inactive.
For N#Cc1cccc(NC(=O)CSc2ccc3c4c(cccc24)C(=O)c2ccccc2-3)c1 the results were Cardiac RTF inh inactive, LANA DNA inh inactive, Keap1 Nrf2 FP inactive, cardiac RTF act 42, eLon inh 22 and E coli Lon conf 94.
COc1cc2oc(=O)cc(CN3CCN(C(C)=O)CC3)c2cc1Cl was read as eLon inh 31.4 and E coli Lon conf 24.4.
`O=C(OC1CC2CC1[C@H]1CCCCN1C2=O)N1CCC(c2ccccc2)CC1` (stereo partly specified) gave eLon inh inactive.
COc1ccc(N(CC(=O)Nc2ccc(S(=O)(=O)N3CCOCC3)cc2)S(C)(=O)=O)cc1OC was read as eLon inh 16 and E coli Lon conf inactive.
Screening O=C(c1ccccc1C(=O)N1CCN(c2ccccc2)CC1)N1CCN(c2ccccc2)CC1 returned Cardiac RTF inh inactive, LANA DNA inh inactive, Keap1 Nrf2 FP inactive, cardiac RTF act 32, eLon inh 34 and E coli Lon conf 17.
COc1cccc(/C=C/C(=O)N2CCN(S(=O)(=O)c3ccccc3)CC2)c1 was read as eLon inh inactive.
O=C(NCCc1nnc2ccc(N3CCCCCC3)nn12)c1ccccc1F was read as Cardiac RTF inh inactive, LANA DNA inh inactive, Keap1 Nrf2 FP inactive, cardiac RTF act inactive and eLon inh inactive.
CCOC(=O)[C@]12CCCC=C1N(Cc1cccc3ccccc13)C(=O)[C@H](CC(=O)N1CCC(c3ccccc3)CC1)C2 was read as eLon inh inactive.
Screening COC(=O)C1CCN(C(=O)c2cc(OC)c(OC)c(OC)c2)CC1 returned Cardiac RTF inh inactive, LANA DNA inh inactive, Keap1 Nrf2 FP inactive, cardiac RTF act inactive and eLon inh inactive.
`O=C(C/C=N\OCc1ccc([N+](=O)[O-])cc1)Nc1ccc(Br)cc1` gave Cardiac RTF inh inactive, LANA DNA inh inactive, Keap1 Nrf2 FP inactive, cardiac RTF act inactive, eLon inh 17 and E coli Lon conf inactive.
`COc1ccc(N2C(=O)c3cccc4cccc(c34)C2=O)cc1` gave Cardiac RTF inh inactive, LANA DNA inh inactive, Keap1 Nrf2 FP inactive, cardiac RTF act inactive and eLon inh inactive.
CO/N=C\CC(=O)Nc1ccc(Cl)c(Cl)c1 was read as Cardiac RTF inh inactive, LANA DNA inh inactive, Keap1 Nrf2 FP inactive, cardiac RTF act inactive, eLon inh 17.4 and E coli Lon conf inactive.
